In PubChem BioAssay (NCATS) one finds max response, Potency and outcome data, which are given here for 26 molecules.

Assay [1] in a line: qHTS Assay for Identifying Gametocytocidal Compounds (AID 743244). Further: potency means the concentration at half of the fitted maximal effect.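 On max response: on the % scale 0 is the no-effect control and ±100 the full control effect; actives lower the fluorescent signal which means gametocytes are killed.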 The conditions noted are these: P. falciparum 3D7 stage III-V gametocytes, alamarBlue, 72 h; max response: stronger effect = lower value. Summed up:
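Stage III–V gametocytes of P. falciparum 3D7 were seeded at 20,000 cells/well onto pre-dispensed compounds. After 72 h, 37 °C, 5% CO2, alamarBlue was added for another 24 h.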
A general note: Quantitative high-throughput screening tests each substance at several concentrations.

Assay [2] in a line: qHTS assay for measurement of the activity of small molecule inhibitors on Zika virus induced Caspase-3 activity in human iPSC derived neural progenitor cells (hNPCs) (AID 1224857). Further: nearly all actives have a fitted effect of over 65% in size. Further: potency means the concentration at half of the fitted maximal effect. Put shortly: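 Values are percent inhibition of virus-induced caspase-3/7 signal, scaled between uninfected cells and ZIKV-infected cells. Infection used 2 FFU/cell for 6 h after 1 h compound exposure.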

The nature of assay [3]: qHTS assay for measurement of the activity of small molecule inhibitors on Zika virus induced Caspase-3 activity in human astrocytoma cells (AID 1224859).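 Further: plate controls were ZIKV-infected untreated cells for no effect and uninfected cells for full effect.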 Summed up: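 Compound added 1 h pre-infection; ZIKV 2 FFU/cell on SNB-19 cells, 6 h, 37 C/5% CO2. Caspase-Glo 3/7 luminescence; values as % inhibition of ZIKV-induced caspase activity.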
A short description of assay [4]: qHTS assay to identify small molecule inhibitors of chordoma cells - UCH-1 (AID 1259355). Further: nearly all actives have a fitted effect of over 55% in size. Further: potency means the concentration at half of the fitted maximal effect; series mostly up to about 46 µM. Put shortly:
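Screening used approved and investigational drugs in 15-point titration against 800 seeded cells per well. A fixed combination of auranofin with camptothecin, doxorubicin, rubitecan and topotecan followed compound addition, and growth was scored by CellTiter-Glo after 48hr.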

Assay [5] in a line: qHTS assay to identify small molecule inhibitors of chordoma cells - UCH-2 (AID 1259356). Further: potency means the concentration at half of the fitted maximal effect.
Assay [6] in a line: P-glycoprotein substrates identified in KB-8-5-11 adenocarcinoma cell line, qHTS therapeutic library screen (AID 1346987). Further: nearly all actives have a fitted effect of over 65% in size. Further: potency means the concentration at half of the fitted maximal effect. Summed up:
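Human cervical adenocarcinoma KB-8-5-11 cells, selected in colchicine to over-express P-gp and assayed without it, were exposed for 72 h to titrated compounds. An ATP-based luminescent viability signal gave AC50.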

The nature of assay [7]: NS1 protein of Zika virus - qHTS assay to identify small molecule inhibitors in human HEK 293 cells (AID 1347053). Further: nearly all actives have a fitted effect of over 55% in size. Further: potency means the concentration at half of the fitted maximal effect. Put shortly: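 TR-FRET signal from two anti-ZIKV NS1 antibodies quantified NS1 in HEK 293 cells 24 h after MR766 infection at MOI = 0.5; compounds were added 1 h before virus. Uninfected cells and infected cells defined the NS1 normalization range.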

Molecules are shown by their SMILES. Unmarked numbers belong to inactive results. Records with an inconclusive call do not appear. Activity calls are given as the source filed them. The call rests on the fitted dose curve; in most records, active means well fitted curve in the direction sought with a large enough effect; inconclusive means small, poorly fitted or top-dose-only effect, or another doubt; inactive means no such curve, though single readings can be large; an effect the other way counts as inactive or inconclusive.

With `CCNC(=O)NCc1cccc(Cl)c1`, in assay [1], the max response is 8.55%. For the same molecule, the Potency result in assay [2], in assay [4], in assay [5], in assay [6] and in assay [7] was “inactive” in each case. Besides, the molecule was classed as inactive in assay [3].

In the case of `NC(=O)n1c(O)c(C(=O)c2cccs2)c2cc(Cl)ccc21`, in assay [1], the max response was -6.13%. Moreover, the Potency entry in assay [2], in assay [4], in assay [5], in assay [6] and in assay [7] was “inactive” in each case. For the same molecule, the call in assay [3] was inactive.

As for `CC(C)Cc1ccc(CC(=O)O)cc1`, the max response in assay [1] was 6.47%. Further, the Potency result in assay [2], in assay [4], in assay [5], in assay [6] and in assay [7] was “inactive” in each case. In assay [3], the outcome was inactive.

As for `O=C(O)Cc1csc(-c2ccc(Cl)cc2)n1`, the max response in assay [1] is -4.61%. The Potency entry in assay [2], in assay [4], in assay [5], in assay [6] and in assay [7] was “inactive” in each case. Also, the result in assay [3] was inactive.

For `CC(C)(C)NCC(O)COc1cccc2c1C[C@H](O)[C@H](O)C2` (some centres not stated), the max response in assay [1] was -0.0039%. The Potency entry in assay [2], in assay [4], in assay [5], in assay [6] and in assay [7] was “inactive” each time. The result in assay [3] was inactive.

Regarding `NS(=O)(=O)c1cc(C(=O)O)cc(N2CCCC2)c1Oc1ccccc1`, the max response in assay [1] is -3.9%. In addition, the Potency entry in assay [2], in assay [4], in assay [5], in assay [6] and in assay [7] was “inactive” each time. In addition, the molecule was classed as inactive in assay [3].

On to `O=[N+]([O-])c1cccc(S(=O)(=O)NCCNS(=O)(=O)c2cccc([N+](=O)[O-])c2)c1`, for which, in assay [1], the max response was 1.36%. Further, the Potency result in assay [2], in assay [4], in assay [5], in assay [6] and in assay [7] was “inactive” each time. In assay [3], the call was inactive.

As to `O=C(Nc1ncc([N+](=O)[O-])s1)c1cccs1`, in assay [1], the max response was 35.1%. For the same molecule, the Potency entry in assay [2], in assay [5] and in assay [7] was “inactive” in each case. Besides, the call in assay [3] was inactive. For the same molecule, the Potency was 14.1 µM (active) in assay [4] and 16.4 µM (active) in assay [6].

Consider `O=C(Nc1ccc([N+](=O)[O-])cc1)Nc1ccc([N+](=O)[O-])cc1`, for which the max response in assay [1] is 3.29%. For the same molecule, the Potency entry in assay [2], in assay [4], in assay [5], in assay [6] and in assay [7] was “inactive” throughout. The molecule was called inactive in assay [3].

On to `CC(=O)Nc1ccc(CC(=O)O)cc1`, for which the max response in assay [1] was 7.88%. Also, the Potency entry in assay [2], in assay [4], in assay [5], in assay [6] and in assay [7] was “inactive” each time. Further, in assay [3], the result was inactive.

For the molecule `COc1ccc(CCN(C)CCCN2CCc3cc(OC)c(OC)cc3CC2=O)cc1OC`, the max response in assay [1] was -9.4%. Also, the Potency result in assay [2], in assay [4], in assay [5], in assay [6] and in assay [7] was “inactive” each time. Besides, the molecule was classed as inactive in assay [3].

For the molecule `CCOc1cc(OCC)c(C(=O)CCC(=O)O)cc1OCC`, the max response in assay [1] was 11%. Moreover, the Potency result in assay [2], in assay [4], in assay [5], in assay [6] and in assay [7] was “inactive” each time. For the same molecule, the molecule was classed as inactive in assay [3].

For `C[C@H]1O[C@@H](O[C@H]2CC[C@@]3(C)[C@H](CC[C@@H]4[C@@H]3C[C@@H](O)[C@]3(C)[C@@H](C5=CC(=O)OC5)CC[C@]43O)C2)C[C@H](O)[C@@H]1O[C@H]1C[C@H](O)[C@H](O[C@H]2C[C@H](O)[C@H](O[C@@H]3O[C@H](CO)[C@@H](O)[C@H](O)[C@H]3O)[C@@H](C)O2)[C@@H](C)O1`, the max response in assay [1] was -0.158%. The Potency entry in assay [2] and in assay [7] was “inactive” throughout. Besides, in assay [3], the call was inactive. Also, the results for the Potency in assay [4], in assay [5] and in assay [6] were 0.708 µM (active), 0.58 µM (active) and 0.651 µM (active), respectively.

As for `NS(=O)(=O)c1cc2c(cc1Cl)NC(CC1CCCC1)NS2(=O)=O` (configuration not stated), the max response in assay [1] is 17.3%. In addition, the Potency result in assay [2], in assay [4], in assay [5], in assay [6] and in assay [7] was “inactive” in each case. For the same molecule, the molecule was called inactive in assay [3].

Take `CCC(C(=O)OCCOCCN(CC)CC)c1ccccc1` (configuration not stated): in assay [1], the max response was 6.25%. Also, the Potency entry in assay [2], in assay [4], in assay [5], in assay [6] and in assay [7] was “inactive” each time. Moreover, the molecule was classed as inactive in assay [3].

In the case of `O=C(c1ccc(F)cc1)C1CCN(CCn2c(=S)[nH]c3ccccc3c2=O)CC1`, the max response in assay [1] was -2.47%. The Potency result in assay [2], in assay [4], in assay [5], in assay [6] and in assay [7] was “inactive” each time. For the same molecule, in assay [3], the molecule was classed as inactive.

In the case of `CC(O)Cn1cnc2c1c(=O)n(C)c(=O)n2C` (configuration not stated), in assay [1], the max response was 5.34%. Besides, the Potency entry in assay [2], in assay [4], in assay [5], in assay [6] and in assay [7] was “inactive” in each case. The outcome in assay [3] was inactive.

In the case of `O=C(O)C(Cc1cc(I)c(O)c(I)c1)c1ccccc1` (configuration not stated), the max response in assay [1] is -2.86%. The Potency entry in assay [2], in assay [4], in assay [5], in assay [6] and in assay [7] was “inactive” each time. Moreover, the call in assay [3] was inactive.

As for `CC(C)Cn1cnc2c1c(=O)n(C)c(=O)n2C`, in assay [1], the max response was -4.05%. Further, the Potency entry in assay [2], in assay [4], in assay [5], in assay [6] and in assay [7] was “inactive” in each case. Besides, the molecule was called inactive in assay [3].

For `CCC(CC)(CC(=O)Nc1cccc(/C=C/c2nc(C3CCC3)cs2)c1)C(=O)O`, in assay [1], the max response was 48.4%. The Potency entry in assay [2], in assay [4], in assay [5], in assay [6] and in assay [7] was “inactive” each time. Moreover, the outcome in assay [3] was inactive.

Turning to `C/C=C/C=N/NC(=O)c1ccncc1`, the max response in assay [1] was -5.06%. In addition, the Potency result in assay [2], in assay [4], in assay [5], in assay [6] and in assay [7] was “inactive” throughout. For the same molecule, the molecule was called inactive in assay [3].

For `CCCCCCCCCCCCSCCOCCO`, the max response in assay [1] is 3.73%. Also, the Potency entry in assay [2], in assay [4], in assay [5], in assay [6] and in assay [7] was “inactive” each time. Moreover, the molecule was called inactive in assay [3].

Regarding `CCN1/C(=C/C=C/c2sc3ccccc3[n+]2CC)Sc2ccccc21`, the Potency was 1.58 µM (active) in assay [1]; 3.16 µM (active) in assay [2]; 7.94 µM (active) in assay [4]; 5.8 µM (active) in assay [5]; 18.4 µM (active) in assay [6]; 3.55 µM (active) in assay [7]. In assay [3], the molecule was called inactive.

Turning to `Cc1nc(-c2ccc(Cl)cc2)oc1COC(C)(C)C(=O)O`, in assay [1], the max response is -2.69%. Also, the Potency result in assay [2], in assay [4], in assay [5], in assay [6] and in assay [7] was “inactive” in each case. Moreover, the call in assay [3] was inactive.

Regarding `COc1cc(NS(=O)(=O)c2ccc(N)cc2)ncn1`, the max response in assay [1] was -7.94%. Further, the Potency result in assay [2], in assay [4], in assay [5], in assay [6] and in assay [7] was “inactive” in each case. The result in assay [3] was inactive.

For the molecule `CC[N+](C)(CC)CCOC(=O)C(O)(c1ccccc1)C1CCCCC1` (configuration not stated), in assay [1], the max response was -1.51%. In addition, the Potency result in assay [2], in assay [4], in assay [5], in assay [6] and in assay [7] was “inactive” each time. Besides, the result in assay [3] was inactive.
